KB-V1 cytotox: kills drug-selected multidrug resistant KB-V1 cells; KB-V1 MDR cells viability, CellTiter-Glo, 72 h; Potency, µM (highest dose often 46.1 µM), hits mostly cytotoxic; hit rate 3.4% among 400,000; AID 1347076; also: potency is read from the fitted curve at half-maximal effect; nearly all actives have a fitted effect of over 60% in size
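Cells of the MDR subline KB-V1 are plated, dosed with compound at multiple concentrations, and incubated 72 h at 37 degrees C; CellTiter-Glo is then added and luminescence read after 10 min.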
HT1080 IDH1KD tx: HT-1080 IDH1 knockdown cell toxicity (counter line); Potency, µM (doses to about 46.1 µM), inactives show at the highest dose activity, negative = toxicity, hits mostly cytotoxic; AID 686971; hit rate 2% among 360,000; HT-1080 IDH1 knockdown viability, ATP luminescence, 48 h;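 also: potency is read from the fitted curve at half-maximal effect; 0% = DMSO wells and -100% = cell-free medium wells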
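After a 2 h attachment period, IDH1KD HT-1080 cells took pin-transferred compound for 48 h at 37 °C; ATP-based luminescence after 10 min room-temperature reagent incubation reported viability.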
KB-3-1 tox: KB-3-1 parental cell cytotoxicity; KB-3-1 viability, CellTiter-Glo ATP luminescence, 72 h; Potency, µM (highest dose often 46.1 µM), most hits filed as cytotoxic; hit rate 1.4% among 400,000; also: potency is read from the fitted curve at half-maximal effect; nearly all actives have a fitted effect of over 60% in size
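72 h, 37 °C compound treatment of KB-3-1 parental cells; CellTiter-Glo added, 10 min, luminescence read. Data corrected against DMSO-only plates and normalized before curve fitting.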
IL-1B inflam inh: blocks inflammasome-driven IL-1 beta release | THP-1 LPS/ATP IL-1B secretion, AlphaLISA, 16 h; active compounds read low | activity change, % at 57.5 µM | hit rate 4.7% among 360,000; in the data active = activity change below about -50%; inconclusive = mostly about -30% to -49%
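Secreted IL-1B measured by AlphaLISA bead assay after 16 h compound exposure of THP-1 cells; compounds (final up to 57.5 uM) added 1 h before LPS (250 ng/mL) and ATP (1.25 mM) stimulation; lower signal means less secretion.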
HT1080NT lethal: kills 2HG-producing HT-1080-NT fibrosarcoma cells | hit rate 1.6% among 360,000 | Potency, µM (highest dose often 46.1 µM), for the others: top-dose activity, negative = less viability, hits mostly cytotoxic | AID 686970 | HT-1080-NT fibrosarcoma viability, CellTiter-Glo ATP luminescence, 48 h;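 also: NT is the 2HG producing partner of a matched IDH1 knockdown line; potency is read from the fitted curve at half-maximal effect; 0% = DMSO-treated cells and -100% = media-only wells without cells; nearly all actives have a fitted effect of over 55% in size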
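HT-1080-NT; 750 cells/well; 5% FBS RPMI; 48 h compound, 37 degrees C; CellTiter-Glo luminescence; curve fitting and curve-class assignment.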
An asterisk follows results filed as active; i = inactive; ? = inconclusive; . = no result shown. An excerpt weighted towards active compounds, which were near 8.8% of everything screened. Unless noted, calls follow the shape of the dose curve; as a rule, active = well fitted curve in the direction sought with a large enough effect; inconclusive = small, poorly fitted or top-dose-only effect, or another doubt; inactive = no such curve, though single readings can be large; an effect the other way counts as inactive or inconclusive. Unless noted, % is scaled to controls: 0 for no effect and ±100 for the full control effect.

SMILES	KB-V1 cytotox	HT1080 IDH1KD tx	KB-3-1 tox	IL-1B inflam inh	HT1080NT lethal
Cc1ccc(NC(=O)C2CCN(S(=O)(=O)c3cccc4nsnc34)CC2)cc1	i	.	i	.	.
Oc1ccc(Cl)cc1/C=C/c1ccc2cccc(O)c2n1	i	21µM*	?	6	?
O=C(Nc1ccc2ccccc2c1)c1nc(S(=O)(=O)Cc2ccccc2F)ncc1Cl	i	.	i	.	.
Cc1ccc(Nc2nc(-c3c(C)nc4ncccn34)cs2)cc1	0.33µM*	?	0.0058µM*	-98*	0.18µM*
Cc1cccc(NC(=O)C(=O)NNC(=O)c2ccc(C(C)(C)C)cc2)c1	?	8.2µM*	i	-1	6.5µM*
COc1cccc(Nc2nc3cc(C)ccc3nc2NS(=O)(=O)c2ccc(Cl)cc2)c1	15µM*	.	?	.	.
CC1CCCCN1C(=O)CSc1ccc(-c2ccc(F)cc2)nn1 (stereo not drawn)	12µM*	-5%	i	-5	-6%
CC1C=CC(C)C(C(=O)c2ccccc2)C1C(=O)c1ccccc1 (stereo not drawn)	?	-23%	i	26	-16%
C=CCOc1ccc(C(=O)c2ccccc2)c(OCC(=O)NC2(C#N)CCCC2)c1	?	-18%	i	-60*	?
Cc1cc(C)cc(-n2c(C)cc(C(=O)C(=O)Nc3ccccc3F)c2C)c1	i	.	i	.	.
Cc1ccccc1-c1nnc(SCC(=O)Nc2cccnc2Cl)o1	i	23µM*	?	15	18µM*
O=C1C(C=Nc2ccccc2O)=C(O)c2ccccc21	i	6.3µM*	i	26	6.3µM*
COc1ccc(-c2sc3cc(OC)c(OC)cc3c2-c2ccc(O)cc2)cc1	i	?	i	-54*	?
C/C(=N\NC(=S)Nc1ccc(F)cc1)c1ccc2c(c1)OCCO2	12µM*	?	?	-58*	?
COc1cccc(C(=O)/C=C/c2ccc(OCC#N)c(OC)c2)c1	?	?	?	-102*	?
Cc1ccc(-c2nc(N/N=C/c3cccnc3)c3ccccc3n2)cc1	?	?	?	?	11µM*
COc1ccc(NC(=O)Cn2ncc3c(C)n(Cc4cccc(Cl)c4)c(C)c3c2=O)cc1	i	.	i	.	.
O=C(O)c1cc2c([nH]c1=O)CCCC2	i	-5%	i	-6	-4%
CSc1nc(N)nc2c1ncn2CC(=O)NCCCc1ccccc1	i	-2%	i	27	-7%
COc1ccccc1NC(=O)CSc1nc2c(sc3ccccc32)c(=O)n1CCN(C)C	i	-21%	i	-80*	-3%
CCOC(=O)[C@]12CCC=C1N(Cc1cccc3ccccc13)C(=O)[C@H](CC(=O)N1CCCCC1)C2	?	?	i	-13	-29%
Cc1onc(-c2ccccc2Cl)c1C(=O)N1CCCCC1	i	-12%	i	13	-9%
Cc1ccccc1Cn1nc(C)c(NC(=O)c2sc3ccccc3c2Cl)c1C	13µM*	?	?	-26	-18%
Fc1ccc(-c2csc(-c3ccncc3)n2)cc1	i	-21%	i	4	-25%
O=C1N/C(=N\N=C\c2cccs2)SC1Cc1ccc(Cl)cc1 (stereo not drawn)	i	23µM*	i	16	18µM*
SMILES	KB-V1 cytotox	HT1080 IDH1KD tx	KB-3-1 tox	IL-1B inflam inh	HT1080NT lethal
N=c1n(Cc2ccccc2)c2ccccc2n1Cc1ccccc1	18µM*	-25%	?	.	?
CCN(CC)S(=O)(=O)c1cccc(C(=O)Nc2cc(C)on2)c1	i	8%	i	14	12%
Cc1ccc2cc(-c3noc(C(C)(C)C)n3)c(=O)[nH]c2c1	18µM*	18%	i	-3	?
NS(=O)(=O)c1cccc(NC(=S)NC(=O)C23CC4CC(CC(C4)C2)C3)c1	18µM*	11%	i	-86*	9%
CN(C)c1ccc(C(CNS(=O)(=O)c2ccc(Cl)cc2)N2CCCC2)cc1 (stereo not drawn)	i	.	i	.	.
O=C(O)C1=CCC(c2ccc(Cl)c(Cl)c2)N(S(=O)(=O)c2ccc(F)cc2)C1c1cccc(F)c1 (stereo not drawn)	i	-5%	i	4	?
CCCCn1c(Oc2ccc(C(=O)OC)cc2)nc2c1c(=O)n(C)c(=O)n2C	16µM*	5%	i	-73*	-11%
COc1ccccc1CNC(=O)CNC(=O)c1sc2ccccc2c1Cl	i	24%	i	.	16%
Cc1cc(-c2ccc(C)c(S(=O)(=O)N3CCC(C)CC3)c2)on1	?	.	i	.	.
O=C1N/C(=C/c2ccc(N3CCOCC3)o2)C(=O)N1c1ccccc1	i	-4%	i	-104*	?
CC(=O)Nc1ccc(NC2=C/C(=N/S(=O)(=O)c3cccs3)c3ccccc3C2=O)cc1	i	9.2µM*	21µM*	-95*	16µM*
Cc1ccc(NC(=O)CSc2nc3ccccc3c(=O)n2CCCC(=O)N2CCCC2)cc1	?	-8%	6.3µM*	-7	-8%
CCCCC1(CC(=O)OCC)C(=O)N(c2ccccc2)N(c2ccccc2)C1=O	4.6µM*	-6%	i	0	-3%
COc1ccc(S(=O)(=O)NCC(=O)N(CC(=O)NCC2CCCO2)Cc2ccccc2)cc1 (stereo not drawn)	i	2%	i	14	1%
CCN(CC(=O)Nc1ccc(OC)cc1)C(=O)c1cc(-c2cccs2)nn1-c1ccccc1	21µM*	-16%	i	-11	-3%
CN1C/C(=C/c2cccnc2)C(=O)/C(=C/c2cccnc2)C1	15µM*	?	?	-102*	?
COc1cc(Cl)ccc1OCc1cc(C(=O)NCCCN2CCCC2=O)no1	i	3%	i	4	10%
CC(=O)N/N=C(\C)c1ccc2c(c1)OCCO2	23µM*	0%	?	7	0%
COc1ccc(-c2cnc(N3CCC(C(N)=O)CC3)s2)cc1OC	i	.	i	.	.
COc1cc(C(=O)OCC(=O)NCCN2C(=O)CSC2=O)ccc1OCc1c(C)noc1C	i	0%	i	12	-10%
COc1ccc(CN(C)C(=O)/C=C/c2ccc(S(=O)(=O)N3CCOCC3)cc2)cc1F	?	0%	i	-14	2%
CN(Cc1ccccc1F)c1ncnc2sccc12	i	-27%	i	27	-22%

Screening results as filed in PubChem.
